The text below walks through data of PubChem BioAssay AID493035 (The Scripps Research Institute Molecular Screening Center, 2011).

Out of some 2,000 compounds screened, about 45 (2%) were called active.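 Rule for the calls: active = inhibition above the mean of all tested compounds plus 3 SD (cut at about 49% in these data); inactive = the rest.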 The list comes from a sample in which actives are over-represented; it also holds similar structures and randomly drawn compounds.

In the experiment the target is Perilipin-5 (Homo sapiens) + 1-acylglycerol-3-phosphate O-acyltransferase ABHD5 (Homo sapiens) (UniProt Q00G26+Q8WTS1). In words: blockers of ABHD5 binding to perilipin-5 – cell lysate, split luciferase complementation, luminescence, NIH validation set, pilot screen (AID 493035).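 Note: 0% = DMSO only wells while the 100% control is not stated.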 Conditions: split G. princeps luciferase complementation, lysates, 4 h, at 7.9 µM, active compounds read high.
Perilipin-5 (Homo sapiens) + 1-acylglycerol-3-phosphate O-acyltransferase ABHD5 (Homo sapiens), sequence (Q00G26 whole entry, looked up): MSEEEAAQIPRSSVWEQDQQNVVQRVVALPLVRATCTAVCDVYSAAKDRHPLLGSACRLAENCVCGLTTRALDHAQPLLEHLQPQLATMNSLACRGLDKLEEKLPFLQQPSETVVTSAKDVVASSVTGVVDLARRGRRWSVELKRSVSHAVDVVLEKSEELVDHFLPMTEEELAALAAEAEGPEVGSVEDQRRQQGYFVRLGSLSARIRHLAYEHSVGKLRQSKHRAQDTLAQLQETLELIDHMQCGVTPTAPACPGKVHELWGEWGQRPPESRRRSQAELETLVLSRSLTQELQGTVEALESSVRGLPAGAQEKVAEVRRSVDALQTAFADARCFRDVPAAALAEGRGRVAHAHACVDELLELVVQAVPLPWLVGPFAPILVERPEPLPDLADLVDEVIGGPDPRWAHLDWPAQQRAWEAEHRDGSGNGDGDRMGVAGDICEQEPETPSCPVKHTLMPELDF
Perilipin-5 (Homo sapiens) + 1-acylglycerol-3-phosphate O-acyltransferase ABHD5 (Homo sapiens), sequence (Q8WTS1 whole entry, looked up): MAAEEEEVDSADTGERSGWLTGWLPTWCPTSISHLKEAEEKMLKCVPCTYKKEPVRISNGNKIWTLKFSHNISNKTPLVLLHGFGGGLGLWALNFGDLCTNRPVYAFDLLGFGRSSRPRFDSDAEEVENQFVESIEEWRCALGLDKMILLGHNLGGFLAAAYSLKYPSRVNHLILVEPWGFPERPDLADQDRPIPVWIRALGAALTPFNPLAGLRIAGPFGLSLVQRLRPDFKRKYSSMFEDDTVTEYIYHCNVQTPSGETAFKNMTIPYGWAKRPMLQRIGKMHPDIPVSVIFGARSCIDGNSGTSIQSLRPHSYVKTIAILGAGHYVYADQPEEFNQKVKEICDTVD
In the case of `O=C1C(=O)c2ccccc2-c2ccccc21`, the inhibition was 69.8% (active).

Turning to `S=C1NCCN1`, the inhibition is -0.74% (inactive).

With `CC12CN3CC(c4ccccc4)(CN(C1)C31CCCCC1)C2=O`, the inhibition was -2.32% (inactive).

With `COc1ccccc1CN1CCCCC1c1cccnc1` (stereo not given), the inhibition was -4.35% (inactive).

For `Cc1ccc(/C=C2/C(=O)NC(=O)N(C)C2=O)cc1`, the inhibition was 7.85% (inactive).

As for `COc1ccc2c(c1)CC1(CN2C)C(=O)NC(=O)N(CCc2ccccc2)C1=O` (stereo not given), the inhibition was 3.64% (inactive).

On to `C[C@H]1CCCC(=O)CCCCCc2cc(O)cc(O)c2C(=O)O1`, for which the inhibition was 6.49% (inactive).

Take `C[C@]12CC[C@@H](O)C[C@@H]1CC[C@@H]1[C@@H]2CC[C@]2(C)C(=O)CC[C@@H]12`: the inhibition is -8.46% (inactive).

`C[N+]1(C)C2CCC1CC(OC(=O)C(CO)c1ccccc1)C2` (stereo not given): the inhibition was -3.97% (inactive).

For the compound `CC12CCC3C(CC=C4CC(O)CCC43C)C1C/C(=C\c1cccc(F)c1)C2=O` (stereo not given), the inhibition is -0.83% (inactive).

For `C[C@]12CC[C@@H](O)C[C@@H]1CC[C@@H]1[C@@H]2CC[C@]2(C)[C@@H](O)CC[C@@H]12`, the inhibition is -3.26% (inactive).

`Cc1ccc(-n2c(C)cc(/C=C3/C(=O)NC(=O)N(C)C3=O)c2C)cc1`: the inhibition was 33.2% (inactive).

Turning to `O=C1C=Cc2ccccc2C1=O`, the inhibition is 59.1% (active).

Turning to `CC12CN3CC(C)(CN(C1)C31CCOCC1)C2=O`, the inhibition was -15.3% (inactive).

As to `NCC1(c2ccc3c(c2)OCCO3)CCCC1`, the inhibition is -7.35% (inactive).

On to `COc1ccc(-c2nc3ccccc3c(=O)o2)cc1`, for which the inhibition was -1.16% (inactive).

Turning to `CCOC(=O)c1cc2c(cn1)[nH]c1ccccc12`, the inhibition is -11.3% (inactive).

`CC[C@]12C=CCN3CCC4(c5cc(Br)c(OC)cc5N(C)C4[C@@](O)(C(=O)OC)[C@@H]1OC(C)=O)C32` (stereo not given in full): the inhibition is -5.38% (inactive).

For the compound `Cc1ccsc1C(=O)C1CCCN(Cc2cc3ccccc3o2)C1` (stereo not given), the inhibition is -2.51% (inactive).

In the case of `CCOc1ccc(N2C(=O)NC(=O)/C(=C\c3cc(OC)c(OC)cc3[N+](=O)[O-])C2=O)cc1`, the inhibition was 66.2% (active).

Consider `C[C@H]1CCC/C=C/C2C[C@H](O)CC2[C@H](O)/C=C/C(=O)O1` (stereo not given in full), for which the inhibition is -14.2% (inactive).

In the case of `Cc1cc2c(C(C)C)c(O)c(O)c(C=O)c2c(O)c1-c1c(C)cc2c(C(C)C)c(O)c(O)c(C=O)c2c1O`, the inhibition is 50.7% (active).

Take `COc1cc(/C=C2\C(=O)NC(=O)N(c3ccccc3)C2=O)c([N+](=O)[O-])cc1OC`: the inhibition was 63.5% (active).

For the compound `CC(Cc1ccccc1)NCC(=O)Nc1cc(N(C)C)nc2ccccc12` (stereo not given), the inhibition was 2.7% (inactive).

Take `Cc1nc2ccccc2c(=O)n1-c1ccc(C(=O)O)cc1`: the inhibition is 7.89% (inactive).

As for `O=c1c2ccccc2nc(/C=C/c2ccc3c(c2)OCO3)n1-c1ccccc1`, the inhibition was 2.37% (inactive).

For `CCN1CC2(COC(=O)c3ccccc3N)CCC(OC)C34C5CC6C(OC)CC(O)(C5C6OC)C(O)(C(OC)C23)C14` (stereo not given), the inhibition is 0.04% (inactive).

With `CC[C@@H](CO)NC(=O)[C@@H]1C=C2c3cccc4c3c(cn4C)C[C@H]2N(C)C1`, the inhibition is 1.19% (inactive).

For `CCOC(=O)C(C)Oc1cc(C)cc2oc(=O)c3c(c12)CCCC3` (stereo not given), the inhibition was 6.91% (inactive).

For the compound `O=c1c2ccccc2[se]n1-c1ccccc1`, the inhibition was 95.1% (active).

As to `CCN(CC)CCOC(=O)C(O)(c1ccccc1)c1ccccc1`, the inhibition was 0.42% (inactive).

`COP(=S)(OC)SCN1C(=O)c2ccccc2C1=O`: the inhibition is 93.3% (active).

With `COc1ccc(OC)c([C@@H](O)[C@H](C)NC(C)(C)C)c1`, the inhibition is 2.3% (inactive).

For `Clc1ccc(COC(Cn2ccnc2)c2ccc(Cl)cc2Cl)c(Cl)c1` (stereo not given), the inhibition is 4.9% (inactive).

As for `C[N+](C)(C)Cc1ccccc1`, the inhibition was -2.04% (inactive).

One may read the inhibition as the change of the read-out against control, counted positive when it falls.
